Test [1] concerns the target T1, Ephrin type-B receptor 1 (Homo sapiens) (UniProt P54762).
T1 sequence (whole entry): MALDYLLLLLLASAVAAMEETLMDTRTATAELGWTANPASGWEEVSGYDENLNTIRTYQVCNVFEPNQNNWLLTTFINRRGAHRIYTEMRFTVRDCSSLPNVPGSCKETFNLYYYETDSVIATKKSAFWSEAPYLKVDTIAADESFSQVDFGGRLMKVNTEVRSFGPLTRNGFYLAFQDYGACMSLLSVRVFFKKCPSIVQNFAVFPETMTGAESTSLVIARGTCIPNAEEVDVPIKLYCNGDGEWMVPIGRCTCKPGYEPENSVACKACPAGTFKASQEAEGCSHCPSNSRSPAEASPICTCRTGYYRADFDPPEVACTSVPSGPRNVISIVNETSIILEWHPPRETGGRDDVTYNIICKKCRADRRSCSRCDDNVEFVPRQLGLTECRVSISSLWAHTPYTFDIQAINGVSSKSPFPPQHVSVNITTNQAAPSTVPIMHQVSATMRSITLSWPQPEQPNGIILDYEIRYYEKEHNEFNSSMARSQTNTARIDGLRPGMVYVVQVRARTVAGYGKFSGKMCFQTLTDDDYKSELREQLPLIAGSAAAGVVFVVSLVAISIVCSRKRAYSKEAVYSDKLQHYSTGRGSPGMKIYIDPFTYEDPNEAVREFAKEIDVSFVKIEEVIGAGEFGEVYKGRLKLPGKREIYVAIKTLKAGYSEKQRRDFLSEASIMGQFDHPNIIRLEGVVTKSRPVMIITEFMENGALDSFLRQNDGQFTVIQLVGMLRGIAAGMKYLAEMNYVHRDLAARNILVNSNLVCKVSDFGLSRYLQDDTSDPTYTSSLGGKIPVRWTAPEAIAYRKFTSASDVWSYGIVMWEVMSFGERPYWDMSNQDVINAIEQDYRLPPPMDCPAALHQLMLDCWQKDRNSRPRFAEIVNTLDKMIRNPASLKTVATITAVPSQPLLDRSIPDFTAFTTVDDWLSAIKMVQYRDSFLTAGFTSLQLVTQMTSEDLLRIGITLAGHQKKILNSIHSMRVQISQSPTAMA
As to conditions: at 10 µM; call rule not given here.

For test [2], the target named is T2, Ephrin type-B receptor 2 (Homo sapiens) (UniProt P29323).
T2 sequence (whole entry): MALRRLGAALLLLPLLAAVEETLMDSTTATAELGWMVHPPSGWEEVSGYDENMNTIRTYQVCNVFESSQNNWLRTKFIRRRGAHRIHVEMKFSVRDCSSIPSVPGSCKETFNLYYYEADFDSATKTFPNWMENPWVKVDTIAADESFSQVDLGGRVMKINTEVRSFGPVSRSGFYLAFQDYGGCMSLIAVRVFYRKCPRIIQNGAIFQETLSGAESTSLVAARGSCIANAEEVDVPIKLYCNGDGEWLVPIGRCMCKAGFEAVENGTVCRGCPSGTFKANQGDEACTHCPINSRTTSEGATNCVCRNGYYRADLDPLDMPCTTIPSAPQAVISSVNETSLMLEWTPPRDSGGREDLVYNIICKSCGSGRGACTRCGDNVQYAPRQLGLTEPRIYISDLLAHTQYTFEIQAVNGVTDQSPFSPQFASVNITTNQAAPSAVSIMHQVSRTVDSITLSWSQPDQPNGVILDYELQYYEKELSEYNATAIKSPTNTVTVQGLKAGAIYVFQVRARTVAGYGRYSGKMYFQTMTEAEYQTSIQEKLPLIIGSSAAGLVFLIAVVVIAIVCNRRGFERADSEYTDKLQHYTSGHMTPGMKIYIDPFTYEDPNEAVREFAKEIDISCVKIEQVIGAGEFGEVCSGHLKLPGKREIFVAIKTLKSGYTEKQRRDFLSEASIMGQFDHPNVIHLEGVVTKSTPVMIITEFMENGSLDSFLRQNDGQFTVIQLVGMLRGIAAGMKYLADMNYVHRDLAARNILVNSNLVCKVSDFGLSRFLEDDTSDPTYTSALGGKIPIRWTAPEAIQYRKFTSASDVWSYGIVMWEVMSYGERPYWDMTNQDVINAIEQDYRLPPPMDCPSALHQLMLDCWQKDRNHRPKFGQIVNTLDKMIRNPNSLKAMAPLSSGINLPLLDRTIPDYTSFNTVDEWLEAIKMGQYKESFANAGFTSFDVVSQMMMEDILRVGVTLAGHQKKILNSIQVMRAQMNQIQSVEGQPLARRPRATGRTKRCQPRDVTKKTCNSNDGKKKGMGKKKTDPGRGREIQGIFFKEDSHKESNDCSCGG
Conditions: at 1 µM.

Test [3] addresses T2, Ephrin type-B receptor 2 (Homo sapiens). Conditions: at 10 µM.
Test [4] concerns the target T3, Ephrin type-B receptor 3 (Homo sapiens) (UniProt P54753).
T3 sequence (whole entry): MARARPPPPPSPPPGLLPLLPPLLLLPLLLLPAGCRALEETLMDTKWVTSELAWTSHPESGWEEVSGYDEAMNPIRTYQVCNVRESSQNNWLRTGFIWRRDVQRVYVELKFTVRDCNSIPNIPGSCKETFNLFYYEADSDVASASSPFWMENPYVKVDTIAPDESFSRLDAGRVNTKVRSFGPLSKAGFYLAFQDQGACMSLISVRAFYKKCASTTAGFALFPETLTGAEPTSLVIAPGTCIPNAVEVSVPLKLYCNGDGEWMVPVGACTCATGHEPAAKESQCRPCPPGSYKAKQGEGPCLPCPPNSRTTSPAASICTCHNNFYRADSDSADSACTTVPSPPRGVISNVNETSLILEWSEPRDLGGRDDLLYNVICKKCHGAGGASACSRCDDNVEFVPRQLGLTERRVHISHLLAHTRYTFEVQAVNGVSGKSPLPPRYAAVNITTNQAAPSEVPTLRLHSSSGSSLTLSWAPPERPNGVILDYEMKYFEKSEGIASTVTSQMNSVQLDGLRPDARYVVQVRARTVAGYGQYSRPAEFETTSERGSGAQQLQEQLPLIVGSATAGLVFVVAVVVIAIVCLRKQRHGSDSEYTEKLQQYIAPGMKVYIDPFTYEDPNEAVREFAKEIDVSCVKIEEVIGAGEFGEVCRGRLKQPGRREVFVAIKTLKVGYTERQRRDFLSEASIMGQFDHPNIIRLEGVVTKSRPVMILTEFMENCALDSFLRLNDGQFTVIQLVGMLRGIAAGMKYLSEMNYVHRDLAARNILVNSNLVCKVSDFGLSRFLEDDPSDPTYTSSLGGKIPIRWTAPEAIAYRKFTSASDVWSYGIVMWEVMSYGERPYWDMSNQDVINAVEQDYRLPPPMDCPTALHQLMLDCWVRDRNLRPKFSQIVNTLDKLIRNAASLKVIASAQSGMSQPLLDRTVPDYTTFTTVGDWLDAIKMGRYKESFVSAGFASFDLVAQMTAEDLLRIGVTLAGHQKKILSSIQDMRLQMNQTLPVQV
As to conditions: at 1 µM.

For test [5], the target named is T3, Ephrin type-B receptor 3 (Homo sapiens). Conditions: at 10 µM.
Test [6] deals with T4, Ephrin type-B receptor 4 (Homo sapiens) (UniProt P54760).
T4 sequence (whole entry): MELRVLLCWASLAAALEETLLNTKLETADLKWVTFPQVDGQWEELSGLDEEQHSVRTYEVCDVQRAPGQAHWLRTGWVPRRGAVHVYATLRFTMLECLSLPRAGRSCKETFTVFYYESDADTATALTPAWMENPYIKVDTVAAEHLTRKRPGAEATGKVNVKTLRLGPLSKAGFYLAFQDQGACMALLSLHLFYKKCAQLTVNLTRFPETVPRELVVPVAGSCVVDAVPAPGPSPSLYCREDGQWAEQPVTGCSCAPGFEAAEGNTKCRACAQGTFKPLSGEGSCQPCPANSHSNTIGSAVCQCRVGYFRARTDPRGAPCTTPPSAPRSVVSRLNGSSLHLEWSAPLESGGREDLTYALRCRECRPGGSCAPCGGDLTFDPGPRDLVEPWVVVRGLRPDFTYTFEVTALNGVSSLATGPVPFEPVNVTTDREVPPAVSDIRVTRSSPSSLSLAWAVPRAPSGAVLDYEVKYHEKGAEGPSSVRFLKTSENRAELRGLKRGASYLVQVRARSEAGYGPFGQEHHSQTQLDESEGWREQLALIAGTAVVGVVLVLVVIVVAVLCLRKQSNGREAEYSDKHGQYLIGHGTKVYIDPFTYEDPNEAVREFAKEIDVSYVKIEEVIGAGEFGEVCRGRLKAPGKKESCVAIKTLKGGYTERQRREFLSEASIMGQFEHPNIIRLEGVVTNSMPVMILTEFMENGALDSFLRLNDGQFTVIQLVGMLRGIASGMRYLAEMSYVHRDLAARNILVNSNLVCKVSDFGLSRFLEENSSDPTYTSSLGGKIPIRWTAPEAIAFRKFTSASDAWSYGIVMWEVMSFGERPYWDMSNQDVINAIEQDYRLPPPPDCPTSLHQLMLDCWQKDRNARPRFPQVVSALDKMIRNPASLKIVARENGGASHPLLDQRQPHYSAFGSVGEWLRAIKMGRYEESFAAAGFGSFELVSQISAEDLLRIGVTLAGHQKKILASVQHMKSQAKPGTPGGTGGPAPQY
As to conditions: at 1 µM.

Test [7] addresses T4, Ephrin type-B receptor 4 (Homo sapiens). Conditions: at 10 µM.
For test [8], the target named is Receptor tyrosine-protein kinase erbB-4 (Homo sapiens) (UniProt Q15303). Conditions: at 1 µM.
Test [9] shares this target. As to conditions: at 10 µM.
The target in test [10] is Focal adhesion kinase 1 (Homo sapiens) (UniProt Q05397). Conditions: at 1 µM.

Each structure is given as a SMILES string.

Receptor tyrosine-protein kinase erbB-4 (Homo sapiens), sequence (Q15303 whole entry): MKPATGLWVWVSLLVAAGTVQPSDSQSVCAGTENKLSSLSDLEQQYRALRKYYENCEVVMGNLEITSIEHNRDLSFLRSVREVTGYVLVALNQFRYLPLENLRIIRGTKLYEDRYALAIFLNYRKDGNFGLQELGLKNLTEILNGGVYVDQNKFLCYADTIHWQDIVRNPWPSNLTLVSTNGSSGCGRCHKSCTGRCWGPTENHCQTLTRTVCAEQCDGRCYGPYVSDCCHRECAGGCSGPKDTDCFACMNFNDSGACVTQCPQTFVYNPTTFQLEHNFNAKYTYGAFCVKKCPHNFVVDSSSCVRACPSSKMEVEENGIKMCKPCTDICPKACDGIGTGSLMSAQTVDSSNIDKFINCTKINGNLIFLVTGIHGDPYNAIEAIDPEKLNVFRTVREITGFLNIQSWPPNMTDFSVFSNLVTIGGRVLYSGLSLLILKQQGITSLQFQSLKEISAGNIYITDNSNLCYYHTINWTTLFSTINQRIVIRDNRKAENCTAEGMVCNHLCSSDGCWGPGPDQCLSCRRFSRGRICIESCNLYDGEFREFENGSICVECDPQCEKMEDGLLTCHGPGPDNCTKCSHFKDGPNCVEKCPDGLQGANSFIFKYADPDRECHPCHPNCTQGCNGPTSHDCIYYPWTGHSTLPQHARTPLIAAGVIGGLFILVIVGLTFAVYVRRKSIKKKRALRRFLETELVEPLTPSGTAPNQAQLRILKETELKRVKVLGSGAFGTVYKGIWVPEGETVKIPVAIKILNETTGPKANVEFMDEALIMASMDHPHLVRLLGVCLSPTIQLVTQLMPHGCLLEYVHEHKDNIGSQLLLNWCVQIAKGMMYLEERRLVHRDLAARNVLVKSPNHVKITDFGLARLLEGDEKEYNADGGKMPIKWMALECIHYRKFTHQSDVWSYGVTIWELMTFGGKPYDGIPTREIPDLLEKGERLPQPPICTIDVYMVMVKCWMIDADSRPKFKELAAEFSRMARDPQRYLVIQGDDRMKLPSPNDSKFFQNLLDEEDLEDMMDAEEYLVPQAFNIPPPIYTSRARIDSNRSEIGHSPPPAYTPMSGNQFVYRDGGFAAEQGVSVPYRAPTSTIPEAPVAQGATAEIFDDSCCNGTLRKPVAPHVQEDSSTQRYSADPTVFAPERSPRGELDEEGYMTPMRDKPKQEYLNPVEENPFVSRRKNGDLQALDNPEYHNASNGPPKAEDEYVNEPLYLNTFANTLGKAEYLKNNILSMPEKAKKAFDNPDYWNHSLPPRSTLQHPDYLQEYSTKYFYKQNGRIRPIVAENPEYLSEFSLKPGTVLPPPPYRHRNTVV
Focal adhesion kinase 1 (Homo sapiens), sequence (Q05397 2-1052 limits assumed): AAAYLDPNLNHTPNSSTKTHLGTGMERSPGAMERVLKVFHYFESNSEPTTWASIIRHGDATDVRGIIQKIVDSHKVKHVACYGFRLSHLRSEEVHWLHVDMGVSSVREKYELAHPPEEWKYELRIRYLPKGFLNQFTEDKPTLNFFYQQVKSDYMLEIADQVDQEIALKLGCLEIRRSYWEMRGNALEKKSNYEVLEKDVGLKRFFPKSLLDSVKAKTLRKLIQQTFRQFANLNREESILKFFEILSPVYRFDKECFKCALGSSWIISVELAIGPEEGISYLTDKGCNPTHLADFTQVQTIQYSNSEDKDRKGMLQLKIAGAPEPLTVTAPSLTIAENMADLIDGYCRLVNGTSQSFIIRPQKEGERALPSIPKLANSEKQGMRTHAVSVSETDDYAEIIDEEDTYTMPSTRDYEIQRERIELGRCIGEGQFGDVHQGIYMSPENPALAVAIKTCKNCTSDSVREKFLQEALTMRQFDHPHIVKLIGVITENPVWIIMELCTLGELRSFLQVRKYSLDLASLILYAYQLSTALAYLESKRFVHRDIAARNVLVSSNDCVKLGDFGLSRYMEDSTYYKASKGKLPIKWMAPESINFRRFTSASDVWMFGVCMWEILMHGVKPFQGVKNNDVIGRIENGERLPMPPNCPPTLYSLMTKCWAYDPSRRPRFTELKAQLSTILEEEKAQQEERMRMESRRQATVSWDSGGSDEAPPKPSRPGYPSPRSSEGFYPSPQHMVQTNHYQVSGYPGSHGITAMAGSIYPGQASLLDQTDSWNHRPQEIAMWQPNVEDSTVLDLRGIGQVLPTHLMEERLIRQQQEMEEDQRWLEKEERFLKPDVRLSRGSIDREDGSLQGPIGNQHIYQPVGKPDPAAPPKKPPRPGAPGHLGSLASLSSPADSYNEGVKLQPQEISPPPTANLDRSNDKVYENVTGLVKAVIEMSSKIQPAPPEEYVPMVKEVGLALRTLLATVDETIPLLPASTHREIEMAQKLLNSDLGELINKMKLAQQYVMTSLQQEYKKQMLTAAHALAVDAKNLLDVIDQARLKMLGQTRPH

One may read the residual activity as the share of the control activity or signal that is left under treatment. Regarding `O=C1Nc2cc(Br)ccc2/C1=C1/Nc2ccccc2/C1=N\O`, the residual activity was 42% in test [1]; 33% in test [2]; 22% in test [3]; 100% (inactive) in test [4]; 95% in test [5]; 17% in test [6]. The residual activity in test [7] was determined as 4%; in test [8] it was 84%; in test [9], 88%; in test [10], 59%.
